Bioassay records from PubChem BioAssay.
Rac1 mut GTP – GTP binding modulators of activated mutant Rac1, primary screen, biochemical, bead-based flow cytometry, multiplex, fluorescent GTP; GST-Rac1 activated beads; actives lie on both sides; 100% means binding = to untreated wells; 0.11% of 190,000 active; percent activity (GTP binding), % at 10 µM; Ras-related C3 botulinum toxin substrate 1 (Homo sapiens), P63000;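 active means GTP binding at least 20 percentage points away from the 100% baseline, in either direction, so actives lie on both sides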
Rac1 wt GTP bind – wildtype Rac1 GTP binding modulators, primary screen, biochemical, GST-Rac1 beads, flow cytometry, multiplex. Ras-related C3 botulinum toxin substrate 1 (Homo sapiens), P63000. fluorescent GTP binding; actives lie on both sides; 0 = cold GTP competed, 100 = untreated. GTP binding activity (% of control), % at 10 µM. 0.27% of 190,000 active. AID 757, 2007;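 active means GTP binding activity at least 20 points away from the 100% control level, either lower or higher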
HRas wt GTP – modulators of GTP binding to HRas wildtype, primary screen, biochemical, bead-based flow cytometry, multiplex | GTPase HRas (Homo sapiens), P01112 | GST-Ras wt beads, Bodipy-FL-GTP binding; actives lie on both sides | GTP binding activity, % at 10 µM | 0.14% of 190,000 active;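 active means GTP binding activity at least 20% away from the 100% baseline, either lowered as inhibitor or raised as activator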;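 further: 0% = unlabeled GTP competition control and 100% = no-compound control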
Cdc42 wt – modulators of GTP binding to wildtype Cdc42, primary screen, biochemical, multiplex bead flow cytometry, Bodipy-GTP | Cell division control protein 42 homolog (Homo sapiens), P60953 | GST-Cdc42 beads; actives lie on both sides | percent activity (GTP binding), % at 10 µM | 0.2% of 190,000 active;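 active means percent activity GTP binding at least 20 points away from the 100% baseline, either down as inhibitor or up as activator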;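 further: median bead fluorescence of bound Bodipy-FL-GTP at 100 nM; 0% = excess unlabeled GTP control and 100% = no compound control; below 100% means less GTP binding so inhibitor and above means activator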
Target sequence (P60953 whole entry, looked up): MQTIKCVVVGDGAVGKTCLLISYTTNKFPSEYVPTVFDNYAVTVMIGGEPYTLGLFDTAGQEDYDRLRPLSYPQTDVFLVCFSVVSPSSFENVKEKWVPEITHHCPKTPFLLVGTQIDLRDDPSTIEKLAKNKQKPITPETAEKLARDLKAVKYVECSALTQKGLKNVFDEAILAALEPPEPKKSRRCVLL
Rab7 wt modul – modulators of GTP binding to Rab7, primary screen, biochemical, wildtype, multiplex bead flow cytometry | GST-Rab7 beads, fluorescent GTP binding; actives lie on both sides; untreated = 100%, excess cold GTP = 0% | GTP binding activity (percent of control), % at 10 µM | Rab7 GTPase wild type (dog), Bodipy-FL-GTP binding | 0.055% of 190,000 active;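 active means fluorescent GTP binding to Rab7 beads changed by at least 20 points from the 100% baseline, either direction, mostly lower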;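 further: median green fluorescence of bound Bodipy-FL-GTP per Rab7 bead population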
Rab2A wt mod – modulators of GTP binding to Rab2A wildtype, primary screen, biochemical, dog, bead-based flow cytometry, multiplex. Ras-related protein Rab-2A (Canis lupus familiaris), P61105. GST-Rab2 wt beads, Bodipy-GTP binding. GTP binding activity, % at 10 µM. 0.19% of 190,000 active. AID 760, 2007;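 active means GTP binding activity at least 20 points away from 100%, either lowered or raised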;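 further: 0% = beads with excess unlabeled GTP and 100% = no-compound control corrected for plate trend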
An asterisk follows results filed as active; [ ] = remark or other dose. The list is not random: actives were taken first. Their share in the collection is about 0.37%.

SMILES	Rac1 mut GTP	Rac1 wt GTP bind	HRas wt GTP	Cdc42 wt	Rab7 wt modul	Rab2A wt mod
O=c1[nH]c(=S)[nH]c(O)c1N=Nc1ccc2c(c1)OCO2	92.0	94.0	93.0	91.0	97.0	94.0
CC(Oc1ccc(-c2ccccc2)cc1)C(=O)O (stereo not drawn)	130.0*[activator]	157.0*[activator]	137.0*[activator]	161.0*[activator]	126.0*[activator]	141.0*[activator]
Cc1cc(C)cc(N2C(=O)NC(=O)/C(=C\C=C\c3ccco3)C2=O)c1	84.0	78.0*	85.0	78.0*	88.0	83.0
COc1ccc(-c2cc(=NCCCCCC(=O)O)c3cc(C)ccc3o2)cc1	88.0	71.0*	73.0*	69.0*	93.0	70.0*
Cc1cc(C(=O)CS(=O)c2ccc(F)cc2)cc(C)c1OC(=O)N(C)C (stereo not drawn)	106.0	105.0	102.0	105.0	98.0	100.0
CCC(C)NC(=O)c1c(N)n(CCCOC)c2nc3ccccc3nc12 (stereo not drawn)	98.0	99.0	99.0	99.0	99.0	99.0
CC1(C)CC(n2[nH]c(=O)c3c2NC(=O)CSC3c2ccccc2)CCO1 (stereo not drawn)	96.0	102.0	97.0	94.0	96.0	75.0*
COCCCn1c(N)c(C(=O)Nc2sc3c(c2C(=O)OC)CCCC3)c2nc3ccccc3nc21	82.0	84.0	65.0*	67.0*	84.0	66.0*
O=c1[nH]c(=S)[nH]c(O)c1N=Nc1cc2c(cc1[N+](=O)[O-])OCO2	79.0*	83.0	82.0	79.0*	85.0	81.0
COc1ccccc1N1C(=O)NC(=O)C2(Cc3cc(C)ccc3N(C)C2)C1=O (stereo not drawn)	100.0	97.0	98.0	98.0	96.0	98.0
Cc1ccc(C2SCC(=O)Nc3c2c(=O)[nH]n3C2CCOC(C)(C)C2)cc1 (stereo not drawn)	98.0	102.0	100.0	102.0	101.0	101.0
COc1ccc(OC)c(/C=N/OC(=O)Nc2ccc(Cl)cc2)c1	94.0	95.0	96.0	96.0	95.0	99.0
